High-throughput results (PubChem)
CF NFkB inh: inhibitors of PAF-induced NF-kB signaling, primary screen, cell-based, GFP fluorescence, uHTS; KKLEB NF-kB-GFP reporter, GFP fluorescence overnight; inhibition, % at 5 µM; hit rate 0.86% among 360,000; AID 588850, 2011;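 active means at least 50% inhibition at 5 µM, scaled per plate between neutral and stimulator controls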;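 further: PAF is a Pseudomonas aeruginosa culture filtrate used as stimulus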
Beta2AR agonist: beta2AR agonists driving receptor internalization, primary screen, cell-based, FAP fluorogen, flow cytometry; response, % (no concentration beside the values); AID 504454, 2011; Beta-2 adrenergic receptor (Homo sapiens), P07550; Am2.2-beta2AR cells; hit rate 0.43% among 340,000;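 active means response above a set limit, near 3 SD of response in nonfluorescent compounds, cut at about 42% in these data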
Target sequence (P07550 whole entry, looked up): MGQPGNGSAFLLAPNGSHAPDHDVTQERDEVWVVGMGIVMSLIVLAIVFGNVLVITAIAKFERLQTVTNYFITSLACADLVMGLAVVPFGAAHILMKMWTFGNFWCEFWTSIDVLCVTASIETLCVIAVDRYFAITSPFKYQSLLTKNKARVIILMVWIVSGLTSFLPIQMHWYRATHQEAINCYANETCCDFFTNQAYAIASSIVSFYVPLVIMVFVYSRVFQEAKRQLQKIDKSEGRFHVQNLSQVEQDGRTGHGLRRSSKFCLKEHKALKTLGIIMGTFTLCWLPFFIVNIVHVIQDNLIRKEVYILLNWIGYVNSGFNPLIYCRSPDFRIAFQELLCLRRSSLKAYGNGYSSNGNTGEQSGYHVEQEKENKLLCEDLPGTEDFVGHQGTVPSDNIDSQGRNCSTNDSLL
Peg3 promoter: Peg3 promoter-driven luciferase inhibitors, primary screen, cell-based, HeLa, luciferase luminescence | HeLa PEG-Prom luciferase reporter, overnight | inhibition, % at 20 µM | hit rate 1.7% among 360,000;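 active means inhibition of at least 50% at 20 µM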
KKLEB cytotox: cytotoxicity in KKLEB CF airway cells, primary screen, cytotoxicity control for CF NF-kB inhibitor project, cell-based, uHTS, fluorescence assay plates | KKLEB CF airway cells viability, ATPlite luminescence, overnight; stronger effect = lower value; cells stimulated with P. aeruginosa culture filtrate | activity change (cytotoxicity), % at 5 µM | hit rate 0.36% among 360,000 | AID 602141, 2011;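 active means corrected activity change at or below -50% at 5 µM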
MITF TRPM1 inh: inhibitors of MITF-dependent TRPM1 promoter reporter, primary screen, cell-based, SK-MEL-5, single point, luciferase | SK-MEL-5 TRPM1 promoter luciferase, 24 h | inhibition, % at 12.5 µM | hit rate 0.83% among 330,000;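 active means mean inhibition across replicates of 60% or more, whatever share of single replicates reaches that level; inconclusive means some that reach 60%, reason not given; inactive means mean inhibition across replicates below 60%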
HIF-2a block: HIF-2a reporter inhibitors, primary screen, luminescence, 786-0 RCC cells; 786-0 RCC cells HIF-2a reporter, luciferase luminescence, overnight; inhibition, % at 18.8 µM; hit rate 0.72% among 360,000;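 active means inhibition of the luminescence signal of 40% or more relative to plate controls, in a single-dose primary screen at 18.75 µM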
A number is an active result; . = inactive; ? = inconclusive; / = no result shown. Rows were chosen to be rich in hits. Some 2.8% of all compounds tested hit in one or more screens of this group.

SMILES	CF NFkB inh	Beta2AR agonist	Peg3 promoter	KKLEB cytotox	MITF TRPM1 inh	HIF-2a block
COc1cccc(-c2sc3ccc(OC)cc3c2-c2ccc(OCCN3CCCC3)cc2)c1	.	.	97	.	.	.
O=[N+]([O-])c1cc(Br)c(Nc2ccccc2)c([N+](=O)[O-])c1	.	47	.	.	.	.
O=C1c2ccccc2C(=O)C1c1ccc2ccccc2n1	.	.	53	-68	.	.
CCCCNC(=O)C[C@@H]1C[C@@]2(C(=O)OCC)CCCC=C2N(CCC2=CCCCC2)C1=O	/	/	/	/	/	.
Cc1ccc(/C=N/Nc2ccnc3cc(Cl)ccc23)c(C)c1	.	.	111	.	87	.
COc1cc(CNC2CCCC2)cc(Cl)c1OCc1ccc(F)cc1	.	.	.	.	.	.
CN(C)c1ccc(Nc2nc(N)c([N+](=O)[O-])c(N3CCOCC3)n2)cc1	.	.	51.5	.	.	.
CC(=O)NCCNc1nc2cc(-c3cc(F)ccc3C)sc2c(=O)n1C	.	/	.	.	/	.
O=C(NN=Cc1c(O)ccc2ccccc12)c1ccncc1	.	.	.	.	75	.
COc1cc(Cn2c3ccc(NC(=S)NCc4ccc(C)cc4)cc3c(=O)n2C)ccc1F	.	/	.	.	/	.
Cc1nc(SCC(=O)Nc2ccc(F)cc2)c(C#N)c(C)c1CC(=O)c1ccc(Br)cc1	.	.	91	.	65	.
CCOc1ccc(OCC)c(NC(=O)CSc2nc3cccnc3n2C)c1	.	.	.	.	.	.
Nc1ccc2c(c1)C(=O)C(=O)c1ccccc1-2	79.8	80.5	99.8	-96.4	107.0	93.3
COc1ccc(CNCCC(c2ccc(F)cc2)c2ccc(OC(C)C)cc2)cc1OC (stereo unspecified)	.	.	110	.	.	.
CCCCC(=O)Nc1ccc(C(=O)OC2CCCCC2)cc1	.	.	.	.	.	.
CC(C)CC1OC(C)CC2=C1C(=O)OC(C)(C)O2 (stereo unspecified)	/	/	/	/	/	.
COc1ccc(N=Nc2ccc(O)c3ncccc23)cc1	.	.	.	.	69	.
CCN(CC)S(=O)(=O)c1ccc(N2CCOCC2)c(NC(=O)c2cc(-c3ccccn3)nc3ccccc23)c1	96.7	.	61.5	-88.8	.	.
O=C(NCCc1ccccc1)c1cc(-c2ccccc2)c(N2CCOCC2)s1	.	.	.	.	.	.
Cc1c(C(=O)NCc2ccccc2)oc2ccc(S(=O)(=O)N3CCC4(CC3)OCCO4)cc12	.	.	.	.	.	.
CCN(Cc1ccccc1)S(=O)(=O)c1ccc(C(=O)N(CCCN(C)C)c2nc3c(F)cccc3s2)cc1	.	.	.	.	.	.
O=[N+]([O-])c1cc(-c2nnc(Nc3ccc(O)cc3)c3ccccc23)ccc1N1CCOCC1	.	.	52	.	.	.
CC(=O)OCC(=O)C1CCC2C3CCC4=CC(=O)C=CC4(C)C3CCC12C (stereo unspecified)	.	.	.	.	.	.
COc1cccc(C(NC(C)=O)c2nc(-c3ccc4ccccc4c3)cs2)c1 (stereo unspecified)	.	/	.	.	/	.
CC/C(=N/Nc1ccccc1)c1cnnc(-c2ccccc2)n1	.	.	.	-51	.	.
SMILES	CF NFkB inh	Beta2AR agonist	Peg3 promoter	KKLEB cytotox	MITF TRPM1 inh	HIF-2a block
COc1cc(C2c3cc4c(cc3C(OC3OC5COC(c6cccs6)OC5C(O)C3O)C3COC(=O)C23)OCO4)cc(OC)c1O (stereo unspecified)	.	.	.	.	76	.
C[C@@H]1CN([C@H](C)CO)C(=O)CCCn2cc(nn2)CO[C@H]1CN(C)C(=O)Cc1ccccc1	.	/	.	.	/	.
ClCc1nnc(-c2cc3c(s2)CCCC3)o1	.	.	108.3	.	.	.
Cc1nn(-c2cc(C(F)(F)F)ccc2Cl)c2nc(C(F)(F)F)[nH]c(=O)c12	.	.	.	.	.	.
COc1ccc(C(=O)Nc2ccccc2C(=O)N/N=C/c2ccncc2)cc1OC	.	.	.	-60	.	.
CC(C)(C)C1CCc2c(C(=O)NNC(=O)/C=C/C(=O)O)csc2C1 (stereo unspecified)	.	48	.	.	.	.
